# Experiments:
# [1] = target: T1, Inhibitor of nuclear factor kappa-B kinase subunit epsilon (Homo sapiens) (UniProt Q14164); settings: at 1 µM;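 also: reported values are averaged percent inhibition figures against human IKKε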
# T1 sequence (whole entry): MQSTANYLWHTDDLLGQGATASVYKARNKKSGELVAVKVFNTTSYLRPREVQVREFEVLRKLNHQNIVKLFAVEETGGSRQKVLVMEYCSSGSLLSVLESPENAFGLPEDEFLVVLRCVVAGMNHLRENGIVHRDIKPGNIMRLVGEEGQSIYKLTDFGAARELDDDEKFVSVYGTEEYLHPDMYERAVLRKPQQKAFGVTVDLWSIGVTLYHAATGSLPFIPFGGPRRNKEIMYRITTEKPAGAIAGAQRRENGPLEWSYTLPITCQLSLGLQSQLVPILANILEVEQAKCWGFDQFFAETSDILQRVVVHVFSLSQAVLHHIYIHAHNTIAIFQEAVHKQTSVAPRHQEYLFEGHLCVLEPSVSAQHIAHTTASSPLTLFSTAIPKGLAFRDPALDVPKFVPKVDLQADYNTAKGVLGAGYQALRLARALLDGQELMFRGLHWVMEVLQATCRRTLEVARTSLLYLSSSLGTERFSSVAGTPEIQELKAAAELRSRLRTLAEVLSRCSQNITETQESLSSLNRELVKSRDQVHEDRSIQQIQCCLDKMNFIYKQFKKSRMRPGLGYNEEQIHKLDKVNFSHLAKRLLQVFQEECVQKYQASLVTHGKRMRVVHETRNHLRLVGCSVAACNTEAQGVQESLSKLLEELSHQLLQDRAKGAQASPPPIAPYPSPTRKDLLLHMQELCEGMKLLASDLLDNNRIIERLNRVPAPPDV
# [2] = target: T2, Serine/threonine-protein kinase Nek1 (Homo sapiens) (UniProt Q96PY6); settings: at 0.1 µM
# T2 sequence (whole entry): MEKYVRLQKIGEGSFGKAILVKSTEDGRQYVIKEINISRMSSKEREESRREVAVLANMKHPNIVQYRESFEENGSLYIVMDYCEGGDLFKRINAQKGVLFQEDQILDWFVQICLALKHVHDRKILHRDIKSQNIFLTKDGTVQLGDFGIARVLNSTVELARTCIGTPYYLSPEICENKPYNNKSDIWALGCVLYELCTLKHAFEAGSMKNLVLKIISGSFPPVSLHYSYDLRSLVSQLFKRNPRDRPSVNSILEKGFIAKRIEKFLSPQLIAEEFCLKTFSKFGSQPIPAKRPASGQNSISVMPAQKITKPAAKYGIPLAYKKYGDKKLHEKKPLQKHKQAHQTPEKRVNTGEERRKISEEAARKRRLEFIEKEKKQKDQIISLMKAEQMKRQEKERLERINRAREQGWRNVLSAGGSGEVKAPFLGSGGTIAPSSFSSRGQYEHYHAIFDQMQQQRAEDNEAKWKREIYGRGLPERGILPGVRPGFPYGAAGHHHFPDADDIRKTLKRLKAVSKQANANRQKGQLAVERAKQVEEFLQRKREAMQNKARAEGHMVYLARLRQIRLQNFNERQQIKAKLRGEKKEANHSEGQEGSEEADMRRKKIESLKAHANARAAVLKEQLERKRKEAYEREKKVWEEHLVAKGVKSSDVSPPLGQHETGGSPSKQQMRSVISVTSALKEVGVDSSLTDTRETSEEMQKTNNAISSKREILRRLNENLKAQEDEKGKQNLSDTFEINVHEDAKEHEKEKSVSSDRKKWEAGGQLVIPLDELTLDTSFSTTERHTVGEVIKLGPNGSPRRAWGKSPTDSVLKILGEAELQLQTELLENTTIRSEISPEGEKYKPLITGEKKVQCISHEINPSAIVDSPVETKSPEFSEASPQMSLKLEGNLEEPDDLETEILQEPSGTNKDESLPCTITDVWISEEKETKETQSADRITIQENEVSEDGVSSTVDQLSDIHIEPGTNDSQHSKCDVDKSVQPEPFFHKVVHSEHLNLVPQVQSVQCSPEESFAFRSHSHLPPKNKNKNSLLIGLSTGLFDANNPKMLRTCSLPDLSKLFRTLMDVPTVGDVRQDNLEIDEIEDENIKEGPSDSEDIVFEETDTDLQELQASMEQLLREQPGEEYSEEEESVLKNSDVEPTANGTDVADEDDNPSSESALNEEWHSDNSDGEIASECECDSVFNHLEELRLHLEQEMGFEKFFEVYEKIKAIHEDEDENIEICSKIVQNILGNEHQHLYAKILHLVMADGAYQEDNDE
# [3] = target: T2, Serine/threonine-protein kinase Nek1 (Homo sapiens); settings: at 1 µM
# [4] = target: T3, Serine/threonine-protein kinase Nek2 (Homo sapiens) (UniProt P51955); settings: at 0.1 µM
# T3 sequence (whole entry): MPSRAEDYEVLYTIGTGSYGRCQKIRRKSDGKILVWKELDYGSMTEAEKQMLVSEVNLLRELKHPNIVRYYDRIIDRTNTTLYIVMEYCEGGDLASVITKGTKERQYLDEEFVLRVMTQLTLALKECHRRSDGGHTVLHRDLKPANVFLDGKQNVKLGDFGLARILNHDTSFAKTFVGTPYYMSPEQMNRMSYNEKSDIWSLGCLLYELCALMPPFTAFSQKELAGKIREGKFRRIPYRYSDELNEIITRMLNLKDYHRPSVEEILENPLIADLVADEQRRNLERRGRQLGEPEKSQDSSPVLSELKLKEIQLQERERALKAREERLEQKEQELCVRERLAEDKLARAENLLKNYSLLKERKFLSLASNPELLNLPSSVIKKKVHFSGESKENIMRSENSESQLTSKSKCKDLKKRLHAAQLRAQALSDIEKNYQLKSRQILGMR
# [5] = target: T3, Serine/threonine-protein kinase Nek2 (Homo sapiens); settings: at 1 µM
# [6] = target: Serine/threonine-protein kinase Nek6 (Homo sapiens) (UniProt Q9HC98); settings: at 0.1 µM
# Serine/threonine-protein kinase Nek6 (Homo sapiens), sequence (Q9HC98 whole entry): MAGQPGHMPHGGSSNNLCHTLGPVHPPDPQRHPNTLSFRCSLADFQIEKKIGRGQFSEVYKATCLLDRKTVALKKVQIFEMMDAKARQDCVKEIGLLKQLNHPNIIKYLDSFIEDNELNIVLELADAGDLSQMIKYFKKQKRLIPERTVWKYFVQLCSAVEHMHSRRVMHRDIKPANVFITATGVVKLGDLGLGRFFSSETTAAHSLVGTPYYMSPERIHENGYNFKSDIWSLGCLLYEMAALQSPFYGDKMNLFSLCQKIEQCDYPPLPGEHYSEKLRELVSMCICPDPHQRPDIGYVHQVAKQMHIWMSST
# [7] = target: Serine/threonine-protein kinase Nek6 (Homo sapiens) (UniProt Q9HC98); settings: at 1 µM
# [8] = target: Serine/threonine-protein kinase Nek7 (Homo sapiens) (UniProt Q8TDX7); settings: at 0.1 µM
# Serine/threonine-protein kinase Nek7 (Homo sapiens), sequence (Q8TDX7 whole entry, looked up): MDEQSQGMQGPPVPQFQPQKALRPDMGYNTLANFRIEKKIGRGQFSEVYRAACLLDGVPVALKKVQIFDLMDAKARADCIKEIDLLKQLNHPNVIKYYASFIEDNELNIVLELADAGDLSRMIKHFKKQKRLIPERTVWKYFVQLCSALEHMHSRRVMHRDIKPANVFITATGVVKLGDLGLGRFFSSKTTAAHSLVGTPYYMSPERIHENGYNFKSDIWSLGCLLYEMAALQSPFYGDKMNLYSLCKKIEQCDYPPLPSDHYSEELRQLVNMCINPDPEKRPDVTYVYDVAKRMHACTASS
# [9] = target: Serine/threonine-protein kinase Nek7 (Homo sapiens) (UniProt Q8TDX7); settings: at 1 µM
# [10] = target: T4, Serine/threonine-protein kinase Nek9 (Homo sapiens) (UniProt Q8TD19); settings: at 0.1 µM
# T4 sequence (whole entry): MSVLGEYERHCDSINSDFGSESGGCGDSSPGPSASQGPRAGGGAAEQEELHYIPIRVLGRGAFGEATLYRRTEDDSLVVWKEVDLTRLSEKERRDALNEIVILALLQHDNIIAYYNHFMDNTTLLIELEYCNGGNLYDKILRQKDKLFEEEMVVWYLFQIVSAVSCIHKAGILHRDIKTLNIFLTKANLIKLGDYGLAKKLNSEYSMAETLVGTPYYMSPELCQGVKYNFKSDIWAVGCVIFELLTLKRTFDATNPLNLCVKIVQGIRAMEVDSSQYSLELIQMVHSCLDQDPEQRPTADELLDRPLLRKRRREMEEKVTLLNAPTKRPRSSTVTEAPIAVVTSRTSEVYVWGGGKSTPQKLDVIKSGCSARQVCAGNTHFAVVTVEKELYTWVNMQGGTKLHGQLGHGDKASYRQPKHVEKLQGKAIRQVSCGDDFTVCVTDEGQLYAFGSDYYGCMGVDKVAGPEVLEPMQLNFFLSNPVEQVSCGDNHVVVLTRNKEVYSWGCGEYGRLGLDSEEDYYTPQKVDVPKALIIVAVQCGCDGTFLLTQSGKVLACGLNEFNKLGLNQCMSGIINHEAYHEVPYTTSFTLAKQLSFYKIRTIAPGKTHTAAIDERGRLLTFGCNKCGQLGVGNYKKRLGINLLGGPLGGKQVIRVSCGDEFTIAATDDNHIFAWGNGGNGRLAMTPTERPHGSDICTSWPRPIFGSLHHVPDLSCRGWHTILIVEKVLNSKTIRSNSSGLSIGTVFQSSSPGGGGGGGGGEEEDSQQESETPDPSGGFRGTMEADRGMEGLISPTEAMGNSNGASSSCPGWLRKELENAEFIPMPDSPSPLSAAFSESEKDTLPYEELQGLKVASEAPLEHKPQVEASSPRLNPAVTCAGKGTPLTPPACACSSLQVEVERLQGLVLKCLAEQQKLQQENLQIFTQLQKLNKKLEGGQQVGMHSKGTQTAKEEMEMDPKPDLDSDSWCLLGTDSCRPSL
# [11] = target: T4, Serine/threonine-protein kinase Nek9 (Homo sapiens); settings: at 1 µM
# [12] = target: Serine/threonine-protein kinase PLK1 (Homo sapiens) (UniProt P53350); settings: at 0.1 µM
# Serine/threonine-protein kinase PLK1 (Homo sapiens), sequence (P53350 whole entry): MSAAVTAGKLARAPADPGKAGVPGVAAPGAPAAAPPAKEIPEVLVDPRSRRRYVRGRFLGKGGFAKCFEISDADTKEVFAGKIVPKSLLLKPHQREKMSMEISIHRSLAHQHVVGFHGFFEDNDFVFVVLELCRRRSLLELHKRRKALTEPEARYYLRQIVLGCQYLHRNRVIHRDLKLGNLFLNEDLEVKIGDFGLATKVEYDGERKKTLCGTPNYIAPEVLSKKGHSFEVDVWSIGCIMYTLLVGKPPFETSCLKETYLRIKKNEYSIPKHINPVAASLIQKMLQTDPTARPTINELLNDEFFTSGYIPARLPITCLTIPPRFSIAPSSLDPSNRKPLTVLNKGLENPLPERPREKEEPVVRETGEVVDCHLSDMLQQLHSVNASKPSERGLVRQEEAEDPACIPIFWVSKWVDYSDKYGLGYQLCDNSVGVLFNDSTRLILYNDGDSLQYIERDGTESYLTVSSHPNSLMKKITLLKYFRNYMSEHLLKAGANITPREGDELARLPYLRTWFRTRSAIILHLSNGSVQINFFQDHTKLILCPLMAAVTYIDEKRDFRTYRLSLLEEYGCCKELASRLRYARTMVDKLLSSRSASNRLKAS
# [13] = target: Serine/threonine-protein kinase PLK1 (Homo sapiens) (UniProt P53350); settings: at 1 µM
# [14] = target: T5, Dual specificity protein kinase TTK (Homo sapiens) (UniProt P33981); settings: at 0.1 µM
# T5 sequence (whole entry): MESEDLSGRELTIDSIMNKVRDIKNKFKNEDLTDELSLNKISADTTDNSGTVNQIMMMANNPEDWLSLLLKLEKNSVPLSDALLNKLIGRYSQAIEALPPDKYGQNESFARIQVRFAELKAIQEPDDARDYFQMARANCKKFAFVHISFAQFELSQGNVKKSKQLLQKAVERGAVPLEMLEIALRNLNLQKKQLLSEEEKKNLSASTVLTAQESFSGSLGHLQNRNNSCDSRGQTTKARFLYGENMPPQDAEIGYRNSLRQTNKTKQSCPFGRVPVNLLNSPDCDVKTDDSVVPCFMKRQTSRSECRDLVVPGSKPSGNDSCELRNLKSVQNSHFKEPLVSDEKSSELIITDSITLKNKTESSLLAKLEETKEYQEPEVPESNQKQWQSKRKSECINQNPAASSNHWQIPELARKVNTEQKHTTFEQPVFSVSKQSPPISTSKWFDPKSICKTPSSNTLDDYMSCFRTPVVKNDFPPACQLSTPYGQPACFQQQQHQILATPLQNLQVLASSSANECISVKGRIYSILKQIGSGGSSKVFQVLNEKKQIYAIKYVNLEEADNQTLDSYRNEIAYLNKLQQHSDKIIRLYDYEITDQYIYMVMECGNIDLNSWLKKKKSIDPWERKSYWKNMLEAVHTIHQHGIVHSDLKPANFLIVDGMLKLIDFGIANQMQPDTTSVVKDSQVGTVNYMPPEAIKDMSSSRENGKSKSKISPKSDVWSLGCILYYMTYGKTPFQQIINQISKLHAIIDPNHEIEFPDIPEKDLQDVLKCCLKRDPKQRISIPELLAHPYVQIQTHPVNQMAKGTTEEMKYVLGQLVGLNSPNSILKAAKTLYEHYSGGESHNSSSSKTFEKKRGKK
# [15] = test system: T6, Receptor-type tyrosine-protein kinase FLT3 (Homo sapiens), P36888 [D835Y]; settings: at 1 µM
# T6 sequence (whole entry): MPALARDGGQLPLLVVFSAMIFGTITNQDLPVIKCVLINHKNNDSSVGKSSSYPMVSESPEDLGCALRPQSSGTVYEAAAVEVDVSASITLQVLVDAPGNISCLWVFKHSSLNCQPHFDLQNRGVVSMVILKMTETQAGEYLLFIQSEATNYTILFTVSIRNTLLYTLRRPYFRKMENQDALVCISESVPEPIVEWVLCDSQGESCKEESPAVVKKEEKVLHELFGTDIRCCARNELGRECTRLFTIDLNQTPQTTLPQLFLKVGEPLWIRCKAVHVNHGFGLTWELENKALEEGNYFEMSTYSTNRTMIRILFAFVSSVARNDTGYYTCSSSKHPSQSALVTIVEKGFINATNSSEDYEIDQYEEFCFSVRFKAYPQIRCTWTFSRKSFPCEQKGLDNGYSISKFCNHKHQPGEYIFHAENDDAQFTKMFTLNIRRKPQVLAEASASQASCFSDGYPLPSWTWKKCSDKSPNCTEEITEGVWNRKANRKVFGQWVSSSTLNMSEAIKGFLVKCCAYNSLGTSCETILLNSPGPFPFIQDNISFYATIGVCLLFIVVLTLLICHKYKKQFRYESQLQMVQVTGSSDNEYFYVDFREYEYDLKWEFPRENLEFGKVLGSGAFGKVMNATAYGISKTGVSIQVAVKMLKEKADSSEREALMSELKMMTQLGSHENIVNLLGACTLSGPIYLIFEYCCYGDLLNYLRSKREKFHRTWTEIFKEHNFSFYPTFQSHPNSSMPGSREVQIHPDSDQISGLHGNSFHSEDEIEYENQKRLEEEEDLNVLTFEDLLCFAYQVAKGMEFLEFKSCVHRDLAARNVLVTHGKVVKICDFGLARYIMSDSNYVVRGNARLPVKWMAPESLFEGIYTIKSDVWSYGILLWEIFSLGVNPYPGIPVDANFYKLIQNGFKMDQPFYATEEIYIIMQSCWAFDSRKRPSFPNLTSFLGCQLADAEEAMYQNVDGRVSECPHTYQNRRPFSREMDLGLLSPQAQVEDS
# [16] = target: Vascular endothelial growth factor receptor 3 (Homo sapiens) (UniProt P35916); settings: at 0.1 µM
# Vascular endothelial growth factor receptor 3 (Homo sapiens), sequence (P35916 whole entry): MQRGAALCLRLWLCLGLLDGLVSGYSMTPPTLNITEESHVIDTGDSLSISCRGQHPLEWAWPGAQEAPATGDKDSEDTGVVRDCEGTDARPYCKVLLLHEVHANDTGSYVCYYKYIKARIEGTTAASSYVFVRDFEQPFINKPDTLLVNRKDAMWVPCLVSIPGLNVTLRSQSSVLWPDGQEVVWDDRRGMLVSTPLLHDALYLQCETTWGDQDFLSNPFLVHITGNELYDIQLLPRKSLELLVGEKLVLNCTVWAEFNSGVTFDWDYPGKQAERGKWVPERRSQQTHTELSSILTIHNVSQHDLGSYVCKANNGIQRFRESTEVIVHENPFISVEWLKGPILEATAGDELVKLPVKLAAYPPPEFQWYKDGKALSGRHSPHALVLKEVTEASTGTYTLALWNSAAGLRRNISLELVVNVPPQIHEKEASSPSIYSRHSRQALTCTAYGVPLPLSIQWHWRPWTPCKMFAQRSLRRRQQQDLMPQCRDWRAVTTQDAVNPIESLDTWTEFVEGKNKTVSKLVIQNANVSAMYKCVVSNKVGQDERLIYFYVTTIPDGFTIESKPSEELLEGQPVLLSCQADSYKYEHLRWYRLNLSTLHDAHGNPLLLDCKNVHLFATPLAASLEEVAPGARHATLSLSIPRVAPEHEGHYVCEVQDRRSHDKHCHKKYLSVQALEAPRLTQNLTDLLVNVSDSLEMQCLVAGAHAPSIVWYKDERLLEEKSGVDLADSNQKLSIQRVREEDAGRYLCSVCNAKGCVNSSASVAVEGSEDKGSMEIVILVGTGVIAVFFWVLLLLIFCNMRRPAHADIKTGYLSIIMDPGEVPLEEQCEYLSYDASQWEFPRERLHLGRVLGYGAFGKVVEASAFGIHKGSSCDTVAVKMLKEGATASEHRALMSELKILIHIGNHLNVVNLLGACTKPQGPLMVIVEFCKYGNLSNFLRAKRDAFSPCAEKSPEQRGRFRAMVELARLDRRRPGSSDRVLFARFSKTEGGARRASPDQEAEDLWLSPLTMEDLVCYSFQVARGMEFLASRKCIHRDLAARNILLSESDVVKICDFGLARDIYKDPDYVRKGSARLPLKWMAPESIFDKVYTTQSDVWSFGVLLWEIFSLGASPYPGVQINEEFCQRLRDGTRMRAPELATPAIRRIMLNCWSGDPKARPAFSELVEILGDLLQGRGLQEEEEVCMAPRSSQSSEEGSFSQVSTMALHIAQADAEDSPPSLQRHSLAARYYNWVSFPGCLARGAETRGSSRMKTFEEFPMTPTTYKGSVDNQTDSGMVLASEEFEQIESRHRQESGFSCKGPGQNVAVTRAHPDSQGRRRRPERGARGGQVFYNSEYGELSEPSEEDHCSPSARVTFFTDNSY
# [17] = target: Vascular endothelial growth factor receptor 3 (Homo sapiens) (UniProt P35916); settings: at 1 µM
# [18] = target: Macrophage colony-stimulating factor 1 receptor (Homo sapiens) (UniProt P07333); settings: at 0.1 µM
# Macrophage colony-stimulating factor 1 receptor (Homo sapiens), sequence (P07333 whole entry): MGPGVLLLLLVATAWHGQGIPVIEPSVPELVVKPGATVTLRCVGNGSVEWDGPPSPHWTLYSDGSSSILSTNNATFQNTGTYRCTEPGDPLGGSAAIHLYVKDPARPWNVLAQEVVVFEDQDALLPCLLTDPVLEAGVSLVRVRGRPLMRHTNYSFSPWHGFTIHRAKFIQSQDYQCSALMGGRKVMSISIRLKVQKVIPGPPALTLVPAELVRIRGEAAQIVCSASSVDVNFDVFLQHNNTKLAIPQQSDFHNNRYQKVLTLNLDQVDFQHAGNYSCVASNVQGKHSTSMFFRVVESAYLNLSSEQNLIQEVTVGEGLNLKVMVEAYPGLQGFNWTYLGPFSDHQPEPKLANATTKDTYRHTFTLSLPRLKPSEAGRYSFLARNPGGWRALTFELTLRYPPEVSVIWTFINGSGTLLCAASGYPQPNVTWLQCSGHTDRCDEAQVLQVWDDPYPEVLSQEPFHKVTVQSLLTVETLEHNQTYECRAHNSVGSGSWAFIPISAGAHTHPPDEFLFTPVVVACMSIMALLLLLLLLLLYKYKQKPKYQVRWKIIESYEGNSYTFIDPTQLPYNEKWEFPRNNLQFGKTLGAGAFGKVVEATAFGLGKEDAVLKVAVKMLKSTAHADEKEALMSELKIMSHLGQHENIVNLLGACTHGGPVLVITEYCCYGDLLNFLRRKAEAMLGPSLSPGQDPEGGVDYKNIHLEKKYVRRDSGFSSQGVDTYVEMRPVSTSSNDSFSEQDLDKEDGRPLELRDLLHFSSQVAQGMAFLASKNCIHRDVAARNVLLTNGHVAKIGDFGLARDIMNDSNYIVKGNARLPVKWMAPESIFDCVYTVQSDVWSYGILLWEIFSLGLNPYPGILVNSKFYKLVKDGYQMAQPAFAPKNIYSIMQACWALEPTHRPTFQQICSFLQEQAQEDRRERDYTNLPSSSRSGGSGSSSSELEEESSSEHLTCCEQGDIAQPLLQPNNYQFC
# [19] = target: Macrophage colony-stimulating factor 1 receptor (Homo sapiens) (UniProt P07333); settings: at 1 µM
# [20] = target: Tyrosine-protein kinase Fyn (Homo sapiens) (UniProt P06241); settings: at 0.1 µM
# Tyrosine-protein kinase Fyn (Homo sapiens), sequence (P06241 2-537 limits assumed): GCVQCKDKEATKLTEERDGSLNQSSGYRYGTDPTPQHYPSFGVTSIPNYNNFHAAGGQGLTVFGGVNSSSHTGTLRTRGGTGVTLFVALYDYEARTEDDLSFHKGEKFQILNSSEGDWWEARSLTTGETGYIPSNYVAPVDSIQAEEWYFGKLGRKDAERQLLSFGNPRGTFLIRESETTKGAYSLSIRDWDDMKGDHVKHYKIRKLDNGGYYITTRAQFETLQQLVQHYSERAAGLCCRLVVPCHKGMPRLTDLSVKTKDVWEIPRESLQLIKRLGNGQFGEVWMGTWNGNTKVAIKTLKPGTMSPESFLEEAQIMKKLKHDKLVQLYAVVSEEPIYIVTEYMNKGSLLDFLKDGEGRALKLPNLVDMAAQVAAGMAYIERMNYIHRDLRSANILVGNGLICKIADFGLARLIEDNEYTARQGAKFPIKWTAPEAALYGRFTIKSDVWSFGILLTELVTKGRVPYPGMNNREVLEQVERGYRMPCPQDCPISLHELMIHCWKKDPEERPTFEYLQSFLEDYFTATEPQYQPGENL
SMILES,inhibition [1] [%],inhibition [2] [%],inhibition [3] [%],inhibition [4] [%],inhibition [5] [%],inhibition [6] [%],inhibition [7] [%],inhibition [8] [%],inhibition [9] [%],inhibition [10] [%],inhibition [11] [%],inhibition [12] [%],inhibition [13] [%],inhibition [14] [%],inhibition [15] [%],inhibition [16] [%],inhibition [17] [%],inhibition [18] [%],inhibition [19] [%],inhibition [20] [%]
CCn1cc(-c2ccnc3[nH]ccc23)c(-c2cccc(NC(=O)Nc3ccc(OCc4ccccc4)cc3)c2)n1,3.46,1.35,0.82,0.4,-1.01,-0.55,-0.07,-1.04,-5.21,3.07,1.16,-0.45,-0.98,7.9,0.68,-0.45,-0.67,-7.9,0.27,0.67
O=C(O[C@H]1CN[C@H](C#Cc2cc3ncnc(Nc4ccc(Cc5ccccc5)cc4)c3s2)C1)N1CCOCC1,3.15,1.41,1.96,2.89,4.01,1.71,1.61,2.18,2.21,4.6,7.49,1.59,1.47,3.54,-0.77,-2.62,4.62,-3.48,3.66,-0.06
COc1cccc(-c2c[nH]c3c(N/N=C/c4ccncc4)ncnc23)c1,16.8,1.94,10.6,2.57,2.88,3.57,-1.66,2.88,3.62,4.67,5.28,2.36,1.97,7.43,62.7,4.35,29.5,21.6,68.6,14.4
